Source: PubChem
Rows were chosen to be rich in hits. Some 3% of all compounds tested hit in one or more screens of this group.
IkB sig inh – IkB pathway inhibition in ABC-DLBCL cells; ABC-DLBCL IkBa-CBG/CBR dual luciferase ratio, 4 h; response scale: scaled: untreated 0%, proteasome inhibitor 100%; Potency, µM (doses to about 57.1 µM); hit rate 0.04% among 110,000; active = well fitted curve in the direction sought with a large enough effect in the signal ratio, not every such curve was filed as active; inconclusive = small, poorly fitted or top-dose-only effect, or a change in a side signal; the % refers to the signal ratio;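 note: the direction sought is a rising ratio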
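Luminescence ratio of IκBα-fused green versus native red beetle luciferase in OCI-Ly3 cells, 4 h post-doxycycline with compound; red signal alone, scaled from basal (0%) to zero light (-100%), flagged nonspecific or cytotoxic effects.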
p53ts 39C kill – kills p53ts cells at the nonpermissive temperature | hit rate 1.5% among 130,000 | AID 902 | Potency, µM (series often up to 46.1 µM), most hits filed as cytotoxic | H1299-p53A138V viability at 39C, ATP luminescence, 24 h; note: nearly all actives have a fitted effect of over 55% in size
CRE Fsk mod – modulators of forskolin-stimulated CRE signaling in CHO cells. Potency, µM (series often up to 38.2 µM), most hits filed as activators. hit rate 2.5% among 71,000. CHO CRE-bla reporter (cAMP response element driving beta-lactamase), forskolin EC10, beta-lactamase ratio. AID 662; active = well fitted activation curve with a large enough effect in the signal ratio, with a control signal flat, not every such curve was filed as active; inconclusive = small, poorly fitted or top-dose-only effect, or effect the other way, or a change in a side signal; the % refers to the signal ratio
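Modulation of forskolin signalling: compounds in titration series added with EC10 NKH 477 to CHO cells carrying a CRE-driven beta-lactamase reporter, 3 h, 37C. CCF4 FRET ratio (460/530 nm, ex 405 nm) gives %activity and AC50.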
p53ts 32C tox – cytotoxicity in p53ts cells at permissive temperature; H1299-p53A138V at 32C, ATP luminescence viability, 24 h; Potency, µM (series often up to 46.1 µM), most hits filed as cytotoxic; hit rate 0.93% among 130,000; note: nearly all actives have a fitted effect of over 55% in size
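Cells: H1299 p53ts (A138V), 600/well, pre-incubated 16–30 h at 37C. Cpd up to 46 uM, 24 h, 32C. Readout: ATPlite luminescence, 20 min RT. Normalization: DMSO vs tamoxifen 100 uM. AC50 by Hill equation.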
Peg3 imprint – inducers of genomic imprint erasure in mouse ES cells. mouse ES Peg3-LacZ reporter, beta-gal luminescence, 40 h. Potency, µM (series often up to 60.7 µM), actives largely listed as activators. hit rate 0.02% among 110,000. AID 1948
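Gelatin-coated wells received 300 freshly trypsinized female ES cells with a Peg3LacZ-Neo reporter on the maternal allele, then incubated 40 hours at 37C. BetaGlo was added for 5 minutes at room temperature before a single luminescence read.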
Of the large screens only hits and unclear results are named; the others gave an inactive call. Unless noted, calls come from the whole dose curve; as a rule, active = well fitted curve in the direction sought with a large enough effect; inconclusive = small, poorly fitted or top-dose-only effect, or another doubt; inactive = no such curve, though single readings can be large; an effect the other way counts as inactive or inconclusive.

CCC1CCCCN1CCCNC(=O)c1cc2c(=O)n(CC)c3ccccc3c2s1 (centres undefined)	none (no result: CRE Fsk mod)
O=C1OC(O)C(C(Cl)Cl)=C1Cl (centres undefined)	IkB sig inh inconclusive, CRE Fsk mod inconclusive
Cc1ccc2[nH]c3nc(SCCN4CCOCC4)nnc3c2c1	none (no result: Peg3 imprint)
CCOC(=O)C1(Nc2nccs2)Sc2ccccc2NC1=O (centres undefined)	none
O=C(Nc1ccc(C(=O)N2CCN(c3ccc(F)cc3)CC2)cc1)c1nsc2ccccc12	IkB sig inh inconclusive (no result: CRE Fsk mod)
CCc1ccccc1N(CC)C(=O)c1cc2c(s1)-c1ccccc1SC2	IkB sig inh inconclusive, p53ts 39C kill inconclusive (no result: CRE Fsk mod)
c1ccc(CCc2ccccc2-c2nc(-c3cccnc3)no2)cc1	CRE Fsk mod 3.2µM
CCc1cccc(Nc2cc(C)nc3ncnn23)c1	none
Cc1cc(C)cc(Nc2cc(C(=O)NC3CCC(C)CC3)c3ccccc3n2)c1 (centres undefined)	none (no result: CRE Fsk mod)
Cc1ccc(CS(=O)(=O)c2ncc(Cl)c(C(=O)Nc3nc4ccc(F)cc4s3)n2)cc1	IkB sig inh inconclusive, p53ts 39C kill 16µM, p53ts 32C tox 13µM (no result: CRE Fsk mod)
Cc1cccc(OCCCCn2c(C3CC(=O)N(c4ccccc4Cl)C3)nc3ccccc32)c1 (centres undefined)	p53ts 39C kill 16µM, p53ts 32C tox inconclusive (no result: CRE Fsk mod)
CCOc1cccc(NC(=O)C2CC(=O)N(C)C(=Nc3ccc(OC)cc3)S2)c1 (centres undefined)	none (no result: CRE Fsk mod)
Cc1ccc(C(=O)Nc2onc3c2CCCC3)cc1	p53ts 39C kill 6.31µM, p53ts 32C tox 3.98µM (no result: CRE Fsk mod)
CCc1nc(SCc2ccccn2)c2c(=O)n(C)c(=O)n(C)c2n1	CRE Fsk mod 2.5µM
COc1ccc(-c2c(C)nn3c(N4CCN(c5ccccc5)CC4)cc(C)nc23)cc1OC	IkB sig inh inconclusive (no result: CRE Fsk mod)
COc1cccc(Cn2c(=O)c(-c3cccs3)nc3cnc(OCc4ccccc4)nc32)c1	CRE Fsk mod 1.26µM, Peg3 imprint inconclusive
CC1CCN(c2ccc(-c3nc(-c4ccccc4)no3)cc2[N+](=O)[O-])CC1	IkB sig inh inconclusive, p53ts 39C kill 22µM (no result: CRE Fsk mod)
COc1cc(C(=O)Nc2ccc(-c3cc(C(F)(F)F)nn3-c3ccccc3)cc2)cc(OC)c1OC	none (no result: CRE Fsk mod)
C=CS(=O)(=O)c1ccc(Oc2ccc(S(=O)(=O)C=C)cc2)cc1	IkB sig inh inconclusive, p53ts 39C kill 10µM, CRE Fsk mod inconclusive
C=C1C(=O)C=C2CN(C(=O)c3ccccc3)[C@@](Cc3ccc(F)cc3)(C(=O)OC)[C@@H]12	p53ts 39C kill 3.2µM, CRE Fsk mod inconclusive, p53ts 32C tox 3.2µM (no result: IkB sig inh)
COc1ccc(NC(=O)c2ccc3c(=O)n4nc(Nc5ccccc5C)sc4nc3c2)cc1Cl	IkB sig inh inconclusive, p53ts 39C kill 7.9µM, p53ts 32C tox 10µM (no result: CRE Fsk mod)
Cc1ncsc1C(=O)Nc1nc2c(s1)CC(C)CC2 (centres undefined)	IkB sig inh inconclusive, p53ts 39C kill 16µM, p53ts 32C tox inconclusive
CC1OC(OC2CCC3(C)C(CCC4C3CC(O)C3(C)C(C5=CC(=O)OC5)CCC43O)C2)CC(O)C1OC1CC(O)C(OC2CC(O)C(OC3OC(CO)C(O)C(O)C3O)C(C)O2)C(C)O1 (centres undefined)	none (no result: IkB sig inh, p53ts 39C kill, CRE Fsk mod, p53ts 32C tox)
CCN(CCCNC(=O)c1cc2cc3ccc(OC)cc3nc2s1)c1cccc(C)c1	IkB sig inh inconclusive, p53ts 39C kill 12.6µM, p53ts 32C tox inconclusive (no result: CRE Fsk mod)
CNc1nc(-c2ccc(N(C)C)cc2)nc2ccccc12	p53ts 39C kill 10µM, CRE Fsk mod inconclusive, p53ts 32C tox 13µM
O=c1c(-c2cccs2)nc2cnc(Oc3ccccc3)nc2n1Cc1cccs1	CRE Fsk mod inconclusive
Cc1ccc2oc(-c3ccc(NC(=O)CCC(=O)O)cc3)nc2c1	IkB sig inh inconclusive, p53ts 39C kill 16µM, p53ts 32C tox inconclusive (no result: CRE Fsk mod)
CCCCN1C(C(=O)c2ccccc2)=C(OC(=O)CC)c2ccccc2S1(=O)=O	IkB sig inh inconclusive, p53ts 39C kill 16µM (no result: CRE Fsk mod)
CC(C)CC(=O)Nc1ccc(-c2cn3ccsc3n2)cc1	IkB sig inh inconclusive, p53ts 39C kill 1µM, p53ts 32C tox 1µM
CCn1c2ccccc2c2nnc(SCC(=O)NCc3cccs3)nc21	CRE Fsk mod 10µM
